# Experimental data from publication PMC7862700, “An all-to-all approach to the identification of sequence-specific readers for epigenetic DNA modifications on cytosine”.
# Experiments:
# Experiment in all cases: DAPPL (digital affinity profiling via proximity ligation, sequencing); 10 mM Tris-HCl pH 7.5, 50 mM NaCl, 1 mM DTT, 4% glycerol, room temperature, 30 min; GST-TFs on glutathione beads, 16-mer random dsDNA library, 0.1% formaldehyde crosslink after washing; high values mean tight binding
# FEV = biological target: T1, FEV (Homo sapiens, UniProt Q99581 1-238); details: protein: recombinant; tags: N-terminal GST; dsDNA, one strand shown
# T1 sequence: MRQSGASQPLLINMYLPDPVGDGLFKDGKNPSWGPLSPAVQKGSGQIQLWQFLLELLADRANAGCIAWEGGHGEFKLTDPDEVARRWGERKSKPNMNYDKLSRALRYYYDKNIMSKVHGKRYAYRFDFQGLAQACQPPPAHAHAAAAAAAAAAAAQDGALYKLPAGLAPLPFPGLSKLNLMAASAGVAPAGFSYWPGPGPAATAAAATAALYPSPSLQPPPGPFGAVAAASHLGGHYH
# Method in brief: (§1)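 Beads coated with glutathione captured GST-fused human transcription factors that had been expressed in yeast, and the factors were then given DNA barcodes and pooled with a tag-only sample. The pools were incubated with 200 nmole of a random double-stranded 16-mer DNA library in Tris/NaCl/DTT/glycerol buffer for 30 min at room temperature, washed, crosslinked with 0.1% formaldehyde and proximity-ligated with BsaI/T4 ligase at 37 °C for 1 h. PCR amplification and Illumina NextSeq500 sequencing came last. Binding signal is each hexamer's read frequency for a factor divided by its frequency for the tag-only sample.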
# ETV5 = ETV5 (Homo sapiens, UniProt P41161 1-510); details: protein: recombinant; tags: N-terminal GST; dsDNA, one strand shown
# Method in brief: as §1
# HSF1 = HSF1 (Homo sapiens, UniProt Q00613 1-529); details: protein: recombinant; tags: N-terminal GST; chain copies: 3; dsDNA, one strand shown
# Method in brief: as §1
# SPIC = biological target: T2, SPIC (Homo sapiens, UniProt Q8N5J4 1-248); details: protein: recombinant; tags: N-terminal GST; dsDNA, one strand shown
# T2 sequence: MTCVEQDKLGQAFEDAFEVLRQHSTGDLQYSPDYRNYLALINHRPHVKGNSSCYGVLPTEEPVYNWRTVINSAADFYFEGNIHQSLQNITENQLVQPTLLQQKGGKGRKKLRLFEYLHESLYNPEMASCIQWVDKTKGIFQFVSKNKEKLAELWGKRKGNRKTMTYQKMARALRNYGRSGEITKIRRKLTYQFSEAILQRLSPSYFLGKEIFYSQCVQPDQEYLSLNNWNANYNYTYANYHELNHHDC
# Method in brief: as §1
# ELF4 = ELF4 (Homo sapiens, UniProt Q99607 1-663); details: protein: recombinant; tags: N-terminal GST; dsDNA, one strand shown
# Method in brief: as §1
# ELK4 = biological target: T3, ELK4 (Homo sapiens, UniProt P28324-2 1-405); details: protein: recombinant; tags: N-terminal GST; dsDNA, one strand shown
# T3 sequence: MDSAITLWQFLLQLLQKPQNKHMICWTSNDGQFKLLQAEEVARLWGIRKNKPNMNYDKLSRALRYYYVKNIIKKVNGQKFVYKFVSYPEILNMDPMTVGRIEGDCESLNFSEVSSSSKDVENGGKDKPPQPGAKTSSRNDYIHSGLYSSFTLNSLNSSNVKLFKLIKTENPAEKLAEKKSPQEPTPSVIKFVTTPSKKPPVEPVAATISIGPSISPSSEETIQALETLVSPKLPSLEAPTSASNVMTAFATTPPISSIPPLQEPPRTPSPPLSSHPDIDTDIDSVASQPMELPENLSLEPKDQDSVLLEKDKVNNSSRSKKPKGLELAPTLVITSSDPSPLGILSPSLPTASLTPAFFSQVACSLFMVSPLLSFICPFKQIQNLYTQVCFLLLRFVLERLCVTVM
# Method in brief: as §1
# ETV2 = biological target: T4, ETV2 (Homo sapiens, UniProt O00321 1-342); details: protein: recombinant; tags: N-terminal GST; dsDNA, one strand shown
# T4 sequence: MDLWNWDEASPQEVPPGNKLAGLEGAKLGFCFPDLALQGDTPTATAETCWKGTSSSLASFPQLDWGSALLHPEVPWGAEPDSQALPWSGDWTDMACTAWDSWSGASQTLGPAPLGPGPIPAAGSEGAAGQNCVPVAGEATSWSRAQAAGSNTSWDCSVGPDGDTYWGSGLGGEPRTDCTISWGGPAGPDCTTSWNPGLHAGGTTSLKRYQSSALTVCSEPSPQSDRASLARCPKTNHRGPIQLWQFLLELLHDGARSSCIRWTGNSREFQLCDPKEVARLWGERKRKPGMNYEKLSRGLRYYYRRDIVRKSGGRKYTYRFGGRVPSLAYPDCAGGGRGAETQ
# Method in brief: as §1
# ELF3 = biological target: T5, ELF3 (Homo sapiens, UniProt P78545 1-371); details: protein: recombinant; tags: N-terminal GST; dsDNA, one strand shown
# T5 sequence: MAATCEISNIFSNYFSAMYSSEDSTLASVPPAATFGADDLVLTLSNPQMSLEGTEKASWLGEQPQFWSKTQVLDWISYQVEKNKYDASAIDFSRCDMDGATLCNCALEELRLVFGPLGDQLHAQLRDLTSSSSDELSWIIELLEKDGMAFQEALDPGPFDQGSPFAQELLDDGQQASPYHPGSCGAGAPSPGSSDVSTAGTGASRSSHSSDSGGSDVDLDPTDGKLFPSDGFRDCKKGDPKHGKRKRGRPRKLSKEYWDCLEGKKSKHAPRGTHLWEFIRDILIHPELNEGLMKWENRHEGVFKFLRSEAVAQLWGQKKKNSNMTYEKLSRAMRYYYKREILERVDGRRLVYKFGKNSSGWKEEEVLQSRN
# Method in brief: as §1
# CRX = CRX (Homo sapiens, UniProt O43186 1-299); details: protein: recombinant; tags: N-terminal GST; dsDNA, one strand shown
# Method in brief: as §1
# ETV1 = ETV1 (Homo sapiens, UniProt P50549 1-477); details: protein: recombinant; tags: N-terminal GST; dsDNA, one strand shown
# Method in brief: as §1
# Chain of ELF4 (Q99607 whole entry): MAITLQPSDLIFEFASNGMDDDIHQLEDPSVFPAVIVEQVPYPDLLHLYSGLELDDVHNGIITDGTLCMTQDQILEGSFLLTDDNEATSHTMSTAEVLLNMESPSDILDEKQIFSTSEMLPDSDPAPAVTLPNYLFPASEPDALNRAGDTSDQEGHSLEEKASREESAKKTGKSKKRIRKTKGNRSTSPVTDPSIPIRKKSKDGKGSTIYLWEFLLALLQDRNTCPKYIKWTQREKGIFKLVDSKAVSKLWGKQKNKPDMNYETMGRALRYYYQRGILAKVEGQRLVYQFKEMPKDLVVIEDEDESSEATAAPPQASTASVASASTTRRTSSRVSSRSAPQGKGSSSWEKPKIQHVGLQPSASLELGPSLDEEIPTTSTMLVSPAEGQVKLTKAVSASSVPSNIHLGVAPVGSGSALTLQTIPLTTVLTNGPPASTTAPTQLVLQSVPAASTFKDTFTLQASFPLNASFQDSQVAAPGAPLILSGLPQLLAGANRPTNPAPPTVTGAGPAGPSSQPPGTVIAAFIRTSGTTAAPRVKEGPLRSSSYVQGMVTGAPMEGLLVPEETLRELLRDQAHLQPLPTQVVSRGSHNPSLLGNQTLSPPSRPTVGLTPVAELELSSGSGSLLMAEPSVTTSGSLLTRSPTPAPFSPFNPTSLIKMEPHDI
# Chain of ETV1 (P50549 whole entry): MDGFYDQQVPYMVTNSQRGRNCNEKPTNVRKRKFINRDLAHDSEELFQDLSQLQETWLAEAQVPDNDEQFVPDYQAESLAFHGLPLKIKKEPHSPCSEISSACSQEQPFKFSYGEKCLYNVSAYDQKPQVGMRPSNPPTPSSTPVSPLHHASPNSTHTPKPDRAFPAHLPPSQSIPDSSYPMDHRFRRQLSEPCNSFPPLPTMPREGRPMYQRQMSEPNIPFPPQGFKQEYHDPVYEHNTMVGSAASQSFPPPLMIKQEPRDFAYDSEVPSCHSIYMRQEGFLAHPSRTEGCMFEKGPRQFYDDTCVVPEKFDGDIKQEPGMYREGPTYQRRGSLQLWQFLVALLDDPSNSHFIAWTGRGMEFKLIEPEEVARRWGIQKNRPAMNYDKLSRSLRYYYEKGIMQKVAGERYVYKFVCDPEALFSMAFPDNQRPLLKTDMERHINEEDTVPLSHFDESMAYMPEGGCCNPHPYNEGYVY
# Chain of CRX (O43186 whole entry): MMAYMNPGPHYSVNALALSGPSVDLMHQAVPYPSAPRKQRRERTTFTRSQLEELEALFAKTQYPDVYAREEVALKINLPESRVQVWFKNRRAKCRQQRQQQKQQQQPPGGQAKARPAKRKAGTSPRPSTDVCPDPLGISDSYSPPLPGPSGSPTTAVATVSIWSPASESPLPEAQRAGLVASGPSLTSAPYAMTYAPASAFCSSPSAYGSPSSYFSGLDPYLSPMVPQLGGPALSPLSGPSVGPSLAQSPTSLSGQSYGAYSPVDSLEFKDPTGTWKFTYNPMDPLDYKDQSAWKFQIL
# Chain of HSF1 (Q00613 whole entry): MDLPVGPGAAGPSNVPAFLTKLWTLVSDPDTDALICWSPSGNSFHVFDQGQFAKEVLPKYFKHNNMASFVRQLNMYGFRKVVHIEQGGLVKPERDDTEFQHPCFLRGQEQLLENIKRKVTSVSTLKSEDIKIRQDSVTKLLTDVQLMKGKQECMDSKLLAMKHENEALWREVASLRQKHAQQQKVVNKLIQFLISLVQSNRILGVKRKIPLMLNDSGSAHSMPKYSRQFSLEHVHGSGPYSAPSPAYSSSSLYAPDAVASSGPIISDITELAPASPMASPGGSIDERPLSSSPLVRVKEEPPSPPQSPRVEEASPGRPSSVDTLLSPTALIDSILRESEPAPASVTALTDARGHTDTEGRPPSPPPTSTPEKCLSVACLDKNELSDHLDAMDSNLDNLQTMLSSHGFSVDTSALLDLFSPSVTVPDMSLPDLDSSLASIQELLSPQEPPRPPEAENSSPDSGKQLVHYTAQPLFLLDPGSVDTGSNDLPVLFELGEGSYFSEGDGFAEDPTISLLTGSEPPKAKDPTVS
# Chain of ETV5 (P41161 whole entry): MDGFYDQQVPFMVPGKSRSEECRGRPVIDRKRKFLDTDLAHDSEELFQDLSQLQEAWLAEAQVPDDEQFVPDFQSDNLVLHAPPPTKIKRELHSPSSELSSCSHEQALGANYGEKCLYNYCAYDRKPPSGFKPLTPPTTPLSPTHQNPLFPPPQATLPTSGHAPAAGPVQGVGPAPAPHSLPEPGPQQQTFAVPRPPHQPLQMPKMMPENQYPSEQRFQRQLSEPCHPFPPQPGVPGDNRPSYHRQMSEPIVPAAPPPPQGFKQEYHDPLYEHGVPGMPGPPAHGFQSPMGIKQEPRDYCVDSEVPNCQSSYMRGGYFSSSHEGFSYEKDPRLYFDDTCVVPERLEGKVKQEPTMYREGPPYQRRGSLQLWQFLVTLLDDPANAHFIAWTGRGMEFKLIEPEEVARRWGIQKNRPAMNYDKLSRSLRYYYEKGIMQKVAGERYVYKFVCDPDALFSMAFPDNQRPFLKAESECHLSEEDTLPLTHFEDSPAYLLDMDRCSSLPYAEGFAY
sequence,measurement,setting,value
TTTCAG,binding signal,FEV,"1.3 fold enrichment (6-mer frequency, TF over GST control)"
same,binding signal,ETV5,"1.28 fold enrichment (6-mer frequency, TF over GST control)"
same,binding signal,HSF1,"1.3 fold enrichment (6-mer frequency, TF over GST control)"
same,binding signal,SPIC,"1.14 fold enrichment (6-mer frequency, TF over GST control)"
same,binding signal,ELF4,"1.33 fold enrichment (6-mer frequency, TF over GST control)"
same,binding signal,ELK4,"1.38 fold enrichment (6-mer frequency, TF over GST control)"
same,binding signal,ETV2,"1.43 fold enrichment (6-mer frequency, TF over GST control)"
same,binding signal,ELF3,"1.24 fold enrichment (6-mer frequency, TF over GST control)"
same,binding signal,CRX,"1.31 fold enrichment (6-mer frequency, TF over GST control)"
same,binding signal,ETV1,"1.39 fold enrichment (6-mer frequency, TF over GST control)"
